D2 ag-1: activates the human D2 dopamine receptor | DiscoveRx PathHunter D2 beta-arrestin, luminescence, 90 min; 100% = 57 uM dopamine signal | activation, % (test concentration not listed) | actives 0.084% (n = 360,000); in the data active = activation above about 40%; inconclusive = between about 15% and that limit
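Agonist mode: compounds alone added to overnight-plated D2 PathHunter cells for 90 min at 37 C, with 57 uM final dopamine (EC100) defining full response. Beta-arrestin recruitment detected by chemiluminescent reagent, read after 1 h at ambient temperature.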
D2 ag-2: agonists of human D2 dopamine receptor; HEK293 T-REx D2 cells, calcium flux agonist mode; activation, % at 2 µM; actives 0.53% (n = 340,000); AID 485358;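 active = activation over 3 SD above normal in the single-dose calcium agonist read, cut at about 30% in these data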; also: 0% is about no effect
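Calcium-flux readout, 1 cycle/sec over 180 s following compound pin transfer, in inducible HEK293 Trex D2 cells (force-coupled); dopamine controls included. Positive calcium responses during this window marked compounds as potential agonists.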
B2AR arrestin: recruits beta-arrestin to the human beta2-adrenergic receptor | AID 492947 | beta-arrestin recruitment to beta2AR, cell-based reporter | actives 0.02% (n = 330,000) | Potency, µM (series often up to 46.1 µM), without a hit: at the top dose activation, actives largely listed as activators;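 also: potency is read from the fitted curve at half-maximal effect; 0% = DMSO controls and full agonism = EC100 isoproterenol or metaproterenol; nearly all actives have a fitted effect of over 65% in size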
Target sequence (P07550 whole entry, looked up): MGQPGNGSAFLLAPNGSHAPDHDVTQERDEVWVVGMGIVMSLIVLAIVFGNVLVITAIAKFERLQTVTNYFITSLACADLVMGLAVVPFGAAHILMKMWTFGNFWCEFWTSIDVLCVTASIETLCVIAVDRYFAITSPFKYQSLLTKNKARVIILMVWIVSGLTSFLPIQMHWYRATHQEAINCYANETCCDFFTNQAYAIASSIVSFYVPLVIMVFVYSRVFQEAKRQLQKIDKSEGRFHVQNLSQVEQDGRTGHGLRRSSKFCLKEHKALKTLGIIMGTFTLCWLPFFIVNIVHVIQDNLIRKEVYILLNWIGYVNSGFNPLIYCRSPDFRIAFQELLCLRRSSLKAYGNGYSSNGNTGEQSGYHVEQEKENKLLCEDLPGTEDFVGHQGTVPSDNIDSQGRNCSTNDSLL
D2 antag: antagonizes the human D2 dopamine receptor. P14416. actives 2% (n = 340,000). inhibition, % at 10 µM. HEK293 TREx D2 cells, calcium flux, dopamine EC80; in the data active = inhibition above about 30%; inactive = below that, where a call was filed; also: 0% is about no effect
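Compounds are added to dye-loaded, induced HEK293 T-REx cells coupled to calcium release via D2; after a 3 min kinetic read an EC80 dopamine stimulus is given and fluorescence is recorded for 3 more min.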
D2 PAM-1: potentiates the human D2 dopamine receptor allosterically | P14416 | DiscoveRx D2 beta-arrestin cells, luminescence, 90 min; 100% = 57 uM dopamine signal | potentiation, % (test concentration not listed) | actives 0.23% (n = 360,000) | AID 624464; in the data active = potentiation above about 50%; inconclusive = mostly about 30% to 49%
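D2 cells co-treated with compound plus 50 nM dopamine (EC20) for 90 min at 37 deg C to detect potentiation. Beta-arrestin recruitment was read as enzyme-fragment luminescence after 1 h at ambient temperature. Full response was set by 57 uM dopamine.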
D2 PAM-2: positive allosteric modulators of human D2 dopamine receptor | P14416 | HEK293 T-REx D2, calcium flux, EC20 dopamine potentiation | actives 0.34% (n = 340,000) | potentiation, % at 10 µM;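 active = potentiation over 3 SD above the plate norm, cut at about 30% in these data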; also: 0% is about no effect
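Potentiation of an EC20 dopamine calcium response is measured in a force-coupled, tetracycline-inducible Hek293 Trex D2 line. Compound-only kinetic reads over 180 s flag agonists before dopamine addition.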
D3 arrestin ag: activates human D3 dopamine receptor beta-arrestin recruitment | actives 4% (n = 2,300) | AID 720506 | Potency, µM (doses to about 76.9 µM), without a hit: at the top dose activation, hits mostly activators | DiscoveRx D3 beta-arrestin cells, luminescence, 90 min | shares compounds with D2 ag-2;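 also: potency is read from the fitted curve at half-maximal effect; 100% = dopamine control response; nearly all actives have a fitted effect of over 70% in size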
D2 ag-3: activates human D2 dopamine receptor in D3 counterscreen | shares compounds with D2 ag-2 | DiscoveRx PathHunter D2 beta-arrestin, luminescence, 90 min; response scale: percent relative to full dopamine signal | Potency, µM (doses to about 76.9 µM), inactives show at the highest dose activation, most hits filed as activators | actives 5.9% (n = 2,300) | AID 720507; also: potency is read from the fitted curve at half-maximal effect; % of control where 0% means no effect; nearly all actives have a fitted effect of over 70% in size
An asterisk follows results filed as active; ? = inconclusive; . = no result shown; ! = not active in a repeat. This is a sample that favours compounds with a hit; in the whole collection about 2.4% have one here. Unless noted, calls follow the shape of the dose curve; as a rule, active = well fitted activation curve with a large enough effect; inconclusive = small, poorly fitted or top-dose-only effect; inactive = flat fitted curve, though single readings scatter.

SMILES	D2 ag-1	D2 ag-2	B2AR arrestin	D2 antag	D2 PAM-1	D2 PAM-2	D3 arrestin ag	D2 ag-3
CCOCCCNC(=S)N1CCN(c2nc(-c3ccccc3)cs2)CC1	-5	.	0%	.	-3	.	.	.
O=C(O)Cc1sc(Nc2ccccc2)nc1-c1ccccc1	.	0	.	.	.	0	.	.
CC(C)N1CCc2nc(SCC(=O)Nc3cccc(F)c3)[nH]c(=O)c2C1	.	1	.	.	.	7	.	.
CCCCOC(=O)Nc1cc(C)c(Cl)cc1OC	-5	0	0%	6	-15	5	.	.
COc1ccc(S(N)(=O)=O)cc1C(=O)NCCCN1CCN(c2ccccc2OC)CC1	8	60*	1%	77*	-36	-31	-2%	2%
COc1cccc(NC(=O)CN(C)C(=O)c2ccc3c(c2)C(=O)N(CCC(C)C)C3=O)c1	2	0	4%	-14	-1	8	7%	3%
Cc1ccc(OCC(O)CN2CCN(c3ccccc3)CC2)cc1 (centres undefined)	3	46*	-1%	62*	-11	-23	17%	5%
COc1cc(CN2CCN(c3ncccn3)CC2)cc(OC)c1	56*	88*	-2%	87*	1	-22	?	2.8µM*
COc1cccc2cc(C(C)N(CCCN3CCOCC3)C(=S)Nc3ccc(C)c(C)c3)oc12 (centres undefined)	-5	-3	0%	-9	-26	-14	.	.
O=C(Nc1ccc(Cl)cc1)c1nc[nH]c1C(=O)N1CCc2ccccc2C1	0	2	0%	51*	-14	-21	-3%	-4%
O=C(Nc1ccccc1Cl)N1CCN(c2ccccn2)CC1	5	64*	0%	15	9	-24	-2%	-1%
CCOc1ncccc1C(=O)N1CCN(Cc2ccc3c(c2)OCO3)CC1	60*	80*	-1%	75*	-12	-22	?	2.8µM*
Cc1ccc(CNC(=O)c2nn(C)c(C)c2[N+](=O)[O-])cc1	-5	0	1%	17	-13	-8	.	.
OC(COc1ccc(Cl)cc1)CN1CCN(c2ccccc2)CC1 (centres undefined)	2	19	1%	71*	-16	-25	?	2%
O=c1c2ccccc2[nH]c(=S)n1CCCN1CCN(c2ccccc2F)CC1	?	71*	0%	81*	-12	-29	14%	26%
COc1cccc(NC(=O)CN(C)C(=O)C(Sc2ccccc2)c2ccccc2)c1 (centres undefined)	-4	0	-1%	0	-13	-13	-4%	0%
COc1cc(/C=C/C(=O)OCC(=O)c2ccc(OC(F)F)cc2)ccc1O	-2	.	0%	.	-11	.	.	.
COc1ccc(NC(=O)CC2SC(N3CCOCC3)=NC2=O)c(OC)c1 (centres undefined)	2	.	0%	.	-5	.	.	.
Cc1ccccc1CN1CCN(C(C)C(=O)NNC(=O)c2ccc(F)cc2)CC1 (centres undefined)	1	58*	-1%	25	-3	-15	-9%	10%
Cc1cc([N+](=O)[O-])ccc1NCc1ccc2c(c1)OCCO2	1	0	4%	14	-7	-1	.	.
CCOC(=O)[C@H]1[C@H]2COc3ccc(Br)cc3[C@@H]2N2C(=O)CN(Cc3ccc(Cl)cc3)C(=O)[C@@]12C	-4	.	0%	.	-1	.	.	.
CS(=O)(=O)N1CCc2cc(C(=O)Nc3ccc(COCC(F)(F)F)cc3)ccc21	-4	-2	0%	-1	-1	1	.	.
Cc1nnc(SCc2cc(=O)oc3ccc4ccccc4c23)n1Cc1ccccc1	0	-1	0%	-2	-7	-4	.	.
CCCCN(CC)CCCNC(=S)Nc1ccc2nc(N3CCN(C)CC3)cc(C)c2c1	7	71*	0%	40*	-5	-29	24%	21%
C=CCc1cc(C)ccc1OCC(O)CN1CCN(c2ccccc2)CC1 (centres undefined)	6	62*	0%	80*	-13	-28	0.63µM*	14%
SMILES	D2 ag-1	D2 ag-2	B2AR arrestin	D2 antag	D2 PAM-1	D2 PAM-2	D3 arrestin ag	D2 ag-3
O=C(NCc1ccc(F)cc1)C1CCCN1C(=O)NCc1ccccc1 (centres undefined)	-3	0	0%	3	-16	8	.	.
O=C(CCc1nc2ccccc2c(=O)[nH]1)Nc1ccc(F)cc1	-1	-1	0%	16	-21	-4	.	.
CCOC(=O)c1c(C)[nH]c(C(=O)C(C)Cl)c1C (centres undefined)	-3	3	0%	-18	-9	16	.	.
Cc1c(C(=O)N2CCN(Cc3ccc4c(c3)OCO4)CC2)sc2ncnc(N3CCN(c4ccccc4F)CC3)c12	?	.	0%	.	7	.	23%	?
CCOC(=O)[C@H]1[C@H]2COc3ccccc3[C@@H]2N2C(=O)c3cc(F)ccc3NC(=O)[C@@]12C	-1	0	4%	0	-53	3	.	.
COC(=O)C1CCN(Cc2cn(Cc3ccccc3)nc2-c2cc3ccccc3o2)CC1	-1	37*	0%	13	-11	-13	-9%	8%
Cc1ccc(C(=O)COC(=O)CCC(=O)Nc2ccc(Oc3ccccc3)cc2)cc1	.	0	.	.	.	-2	.	.
CCN(C(=O)C12CC3CC(CC(C3)C1)C2)C1CCS(=O)(=O)C1 (centres undefined)	9	0	0%	28	-14	-10	.	.
c1ccc2c(c1)ncn2CCn1cnc2ccccc21	-4	-1	-1%	-16	-12	-3	.	.
COc1ccc(CN2CCN(c3ccccn3)CC2)c(OC)c1	?	84*	0%	83*	3	-22	22%	?
O=[N+]([O-])c1ccccc1CN1CCN(c2ncccn2)CC1	9	47*	0%	4	-4	-3	2%	10%

Compound activity as filed in PubChem BioAssay.
